In the assay the test system is Plasmodium falciparum NF54 stage V gametocytes. Put plainly: viability index relative to DMSO control (fraction); higher = less gametocyte killing. To be noted: 2.5 µM, incubation time: 72 h. The essentials:
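Viability index is the count of red-stained particles in a well divided by the plate mean of solvent-only wells. Particles of 20–70 µm2 were counted in one imaged field per well after one to two hours with 3 µl of 2.5 µM MitoTracker Red CMXRos and 0.13% saponin. Before staining, P. falciparum NF54 stage V gametocytes in serum-free medium (0.75% gametocytemia, 1.25% hematocrit, 10 µl, 1,536-well plates) were kept with compound at 2.5 µM for 72 hr at 37°C under low oxygen.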

[1] abbreviates: library set: Broad Institute Blood Stage.
[2] abbreviates: library set: Broad Institute DOS.

± gives the uncertainty stated by the source. Whole data set: some 9,900 compounds, median “viability index relative to DMSO control” near 1, cut for the lowest 2% near 0.85. The list comes from a sample in which the lowest values are over-represented; it also holds similar structures and randomly drawn compounds.

The compound `O=C(Cc1ccccc1)N1CC(=O)N2[C@H](CO)[C@H](c3ccc(C#Cc4ccccc4)cc3)[C@H]2C1` showed a viability index under setting [1] of 0.728 ± 0.097.
Regarding `Cc1cccc(S(=O)(=O)N2CC[C@@H]3[C@H](CO)Nc4ccc(-c5ccccc5F)cc4[C@@H]32)c1`, under setting [2], the viability index was determined as 1.06 ± 0.03.
`OC[C@@H]1[C@H](c2ccc(-c3cccnc3)cc2)[C@H]2CN(Cc3ccccn3)CCCCN12` registered a viability index under setting [2] of 0.979 ± 0.024.
Same read-out and setting: next, `CC(C)NC(=O)Nc1cccc2c1O[C@H](CN(C)C(=O)Nc1ccccc1)[C@H](C)CN([C@H](C)CO)C2=O`: 1.03 ± 0.09; `O=C(Cc1ccncc1)N1CC[C@@H]2[C@H](CO)Nc3ccc(Br)cc3[C@@H]21`: 1.077 ± 0.0015.
The compound `O=C(c1ccccc1F)N1CC(=O)N2[C@H](C1)[C@@H](c1ccc(-c3ccc(F)cc3)cc1)[C@@H]2CO` displayed a viability index under setting [1] of 0.86 ± 0.04.
Under setting [2], `COc1ccc(C#Cc2cccc(-c3nc(C(=O)N4CCN(Cc5ccccc5)CC4)cc4c3[C@H](CCO)N(S(=O)C(C)(C)C)C4)c2)cc1OC` (some centres undefined) gave a viability index of 1.04 ± 0.11.
Still for that read-out and setting: next, `CN(C)C(=O)c1cccc(-c2ccc3c(c2)[C@H]2[C@H](CCN2Cc2nccs2)[C@H](CO)N3)c1`: 0.818 ± 0.014.
Turning to `COc1cccc(S(=O)(=O)N(C)C[C@@H]2Oc3ncc(C#Cc4ccc(OC)c(OC)c4)cc3C(=O)N([C@H](C)CO)C[C@@H]2C)c1`, the viability index under setting [1] worked out at 1.01 ± 0.04.
Under setting [2], `C[C@H](NC(=O)C[C@@H]1C=C[C@H](NS(=O)(=O)c2cccc(F)c2)[C@H](CO)O1)c1ccccc1` showed a viability index of 1.08 ± 0.11.
Still for that read-out and setting: next, `CC(C)NC(=O)N1Cc2cc(C(=O)NC3Cc4ccccc4C3)nc(-c3cccc(-c4cccnc4)c3)c2[C@@H]1CCO`: 0.97 ± 0.052; `CN(C[C@H]1N[C@@H](CO)[C@H]1c1ccc(-c2ccc(F)cc2)cc1)C(=O)C1CCC1`: 0.971 ± 0.025.
Same read-out and setting: the same measure for `COCC#Cc1ccc([C@@H]2[C@@H](CO)N3CCCCN(C(=O)NC4CCCC4)C[C@@H]23)cc1`: 1.01 ± 0.02; for `COc1ccc2c3c([nH]c2c1)[C@@H](CO)N(C[C@]31CN(CC2CC2)C1)C(=O)CN(C)C`: 0.939 ± 0.018.
The same measure, in the same setting: next, `COc1ccc(-c2ccc([C@H]3[C@@H]4CN(S(=O)(=O)c5ccccc5C)C[C@H]3N4)cc2)cc1`: 0.916 ± 0.068.
Under setting [2], `COc1ccc2c3c([C@H](CO)NC[C@]33CN(Cc4ccc(cc4)-c4ccccn4)C3)n(C)c2c1` showed a viability index of 0.934 ± 0.11.
Still for that read-out and setting: the same measure for `O=C(C[C@H]1C[C@H]2c3cc(NC(=O)C4CCOCC4)ccc3O[C@H]2[C@H](CO)O1)NCc1cccnc1`: 1.086 ± 0.0019; for `O=C(C[C@@H]1CC[C@H](NC(=O)C2CC2)[C@H](CO)O1)Nc1ccccc1`: 0.916 ± 0.036; for `C/C=C/c1ccc([C@H]2[C@@H]3CN(C(=O)Nc4ccccc4F)C[C@H]2N3)cc1`: 1.06 ± 0.034.
On the same count and under the same terms, the same measure for `C/C=C/c1ccc([C@@H]2[C@@H](CO)N3C(=O)CN(S(=O)(=O)c4ccccc4)C[C@@H]23)cc1`: 0.777 ± 0.16; for `CC(C)CC#Cc1ccc([C@H]2[C@H](CO)N3CCCCN(C(=O)Nc4ccccc4)C[C@@H]23)cc1`: 0.935 ± 0.034; for `Cc1cccc(S(=O)(=O)N2CC[C@H]3[C@H](CO)Nc4ccc(-c5ccccc5F)cc4[C@H]32)c1`: 1.08 ± 0.023.
Still for that read-out and setting: next, `O=C(Nc1ccccc1F)N1CCCCN2[C@H](CO)[C@H](c3ccc(/C=C/c4ccccc4)cc3)[C@H]2C1`: 0.492 ± 0.14; `Cc1ccc(S(=O)(=O)N(C)C[C@H]2Oc3cc(C#CC4CCCC4)ccc3S(=O)(=O)N([C@H](C)CO)C[C@@H]2C)cc1`: 0.676 ± 0.26.
Compound `O=C(c1ccccc1F)N1CC(=O)N2[C@H](C1)[C@@H](c1ccc(-c3cccnc3)cc1)[C@@H]2CO` gave a viability index under setting [1] of 0.866 ± 0.049.
Under setting [2], `COc1cccc(S(=O)(=O)N(C)C[C@@H]2OCc3ccccc3-c3c(n(C)c4ccccc34)C(=O)N([C@@H](C)CO)C[C@H]2C)c1` showed a viability index of 0.977 ± 0.016.
Still for that read-out and setting: next, `N#C[C@H]1[C@H](c2ccccc2C2=CCCCC2)[C@H](CO)N1S(=O)(=O)c1ccccc1`: 1.14 ± 0.019; `C/C=C/c1ccc2n(c1=O)C[C@@H]1N[C@H]2[C@H](C(=O)NC2CCCC2)[C@H]1CO.C/C=C\c1ccc2n(c1=O)C[C@@H]1N[C@H]2[C@H](C(=O)NC2CCCC2)[C@H]1CO`: 1.04 ± 0.018; `C[C@@H]1CN([C@@H](C)CO)S(=O)(=O)c2ccc(C#Cc3cccc(F)c3)cc2O[C@@H]1CN(C)S(=O)(=O)c1cn(C)cn1`: 0.9512 ± 0.0018.
Under setting [2], `C[C@H]1CN([C@@H](C)CO)C(=O)c2c(c3ccccc3n2C)-c2ccccc2CO[C@@H]1CN(C)C(=O)NC1CCCCC1` had a viability index of 1.04 ± 0.11.
On the same count and under the same terms, next, `C[C@@H]1CN([C@@H](C)CO)C(=O)c2cc(C#Cc3ccccc3)cnc2O[C@H]1CN(C)C(=O)c1ccccc1`: 1 ± 0.091.
Turning to `CO[C@@H]1CN(C)C(=O)c2cc(NC(=O)Nc3cc(F)ccc3F)ccc2OC[C@H](C)NC[C@H]1C`, the viability index under setting [2] is 1.022 ± 0.01.
On the same count and under the same terms, the same measure for `CNC[C@@H]1OCCCC[C@@H](C)Oc2ccc(NC(=O)Nc3ccc(OC)cc3)cc2C(=O)N([C@H](C)CO)C[C@H]1C`: 1.05 ± 0.011; for `CN1C(=O)c2cc(NC(=O)c3cccc(F)c3)ccc2OC[C@@H]2O[C@H](CC(=O)NCc3ccccc3Cl)CC[C@H]21`: 1.13 ± 0.036.
With `C[C@@H](NC(=O)[C@@H]1[C@@H](CO)[C@@H]2Cn3c(ccc(-c4ccccc4)c3=O)[C@@H]2N1C)c1ccccc1`, the viability index under setting [2] amounted to 1.05 ± 0.015.
Still for that read-out and setting: the same measure for `Cc1noc(C)c1S(=O)(=O)N(C)C[C@H]1OCc2cn(nn2)CCCC(=O)N([C@H](C)CO)C[C@@H]1C`: 0.952 ± 0.014; for `COc1ccccc1C#Cc1ccc([C@@H]2[C@H](C#N)N(C(=O)C3CCC3)[C@H]2CO)cc1`: 1.03 ± 0.09; for `C[C@@H]1CN([C@H](C)CO)C(=O)c2cccc(NS(C)(=O)=O)c2O[C@@H]1CN(C)Cc1ccc(-c2ccccc2)cc1`: 1.02 ± 0.028.
Still for that read-out and setting: the same measure for `COc1ccc2c3c([nH]c2c1)[C@@H](CO)N(Cc1ccc(Cl)cc1)C[C@]31CN(C1)S(C)(=O)=O`: 0.931 ± 0.095; for `COc1ccc2c3c([C@@H](CO)N(C[C@]33CN(Cc4ccccc4F)C3)C(=O)Nc3ccc(F)cc3)n(C)c2c1`: 0.791 ± 0.066; for `C[C@@H]1CN([C@H](C)CO)C(=O)c2cc(NS(=O)(=O)c3cn(C)cn3)ccc2O[C@@H](C)CCCCO[C@@H]1CN(C)Cc1ccc2c(c1)OCO2`: 1.15 ± 0.07.
Under setting [2], `C[C@@H]1CN([C@H](C)CO)S(=O)(=O)c2ccc(C#Cc3cccc(F)c3)cc2O[C@@H]1CN(C)S(=O)(=O)c1cn(C)cn1` yielded a viability index of 1.01 ± 0.055.
Under setting [2], `C[C@H]1CN([C@@H](C)CO)C(=O)c2cc(NS(=O)(=O)c3cn(C)cn3)ccc2O[C@@H]1CN(C)C(=O)Nc1cccc2ccccc12` registered a viability index of 0.954 ± 0.24.
Same read-out and setting: next, `CCC(=O)Nc1ccc2c(c1)C(=O)N(C)C[C@@H](OC)[C@@H](C)CN(Cc1nccs1)[C@H](C)CO2`: 1.16 ± 0.082.

(Values after the supplement of paper PMC4723716.)
